Results: PubChem BioAssay (NCATS)
Inconclusive results are not listed. Calls of active or inactive are those of the source. Calls follow the shape of the dose curve; as a rule, active = well fitted cell-killing curve with a large enough effect; inconclusive = small, poorly fitted or top-dose-only effect, or effect the other way; inactive = flat fitted curve, though single readings scatter. Where a SMILES comes first, the peptide text is derived from it. Bridges are numbered along the chain shown (N, C = ends). [ ]: non-standard residue; d: D form. NMeY = CN[CH](Cc1ccc(O)cc1)C(=O)O

How the values were obtained:
Experiment in all cases: Primary qHTS to identify gynecologic anti-cancer compounds using libraries of approved drugs and bioactive compounds (AID 1345084); also: nearly all actives have a fitted effect of over 55% in size
C33A = conditions: Gynecologic cancer cell panel viability, ATPlite luminescence, 48 h; series mostly up to 57.5 µM
Outline: (§1)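 Cells, 1,000 per well, were allowed to settle for 16 h at 37 C before compound addition. Five concentrations were tested for 48 h, and viability was read by ATPlite luminescence after 15 min at room temperature.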

CAOV3 = conditions: Gynecologic cancer cell panel viability, ATPlite luminescence, 48 h; series mostly up to 57.5 µM
Outline: as §1

CASKI = conditions: Gynecologic cancer cell panel viability, ATPlite luminescence, 48 h; series mostly up to 57.5 µM
Outline: as §1

Es-2 = conditions: Gynecologic cancer cell panel viability, ATPlite luminescence, 48 h; series mostly up to 57.5 µM
Outline: as §1

HeLa = conditions: Gynecologic cancer cell panel viability, ATPlite luminescence, 48 h; series mostly up to 57.5 µM
Outline: as §1

Hek293T = conditions: Gynecologic cancer cell panel viability, ATPlite luminescence, 48 h, control line for the selectivity index; series mostly up to 57.5 µM
Outline: as §1

JEG-3 = conditions: Gynecologic cancer cell panel viability, ATPlite luminescence, 48 h; series mostly up to 57.5 µM
Outline: as §1

OV90 = conditions: Gynecologic cancer cell panel viability, ATPlite luminescence, 48 h; series mostly up to 57.5 µM
Outline: as §1

PA-1 = conditions: Gynecologic cancer cell panel viability, ATPlite luminescence, 48 h; series mostly up to 57.5 µM
Outline: as §1

SKOV3 = conditions: Gynecologic cancer cell panel viability, ATPlite luminescence, 48 h; series mostly up to 57.5 µM
Outline: as §1

Tov-21-G = conditions: Gynecologic cancer cell panel viability, ATPlite luminescence, 48 h; series mostly up to 57.5 µM
Outline: as §1

Tov112D = conditions: Gynecologic cancer cell panel viability, ATPlite luminescence, 48 h; series mostly up to 57.5 µM
Outline: as §1

Measured: Potency

CC(C)C1=CC2C(CC[C@]2(C)O)[C@](C)(O)CC1 (stereo partly specified)
inactive: all assays above

CC(C)=CCC[C@](C)(O)[C@H]1CC[C@]2(C)[C@@H]1[C@H](O)CC1[C@@]3(C)CC[C@H](O)C(C)(C)C3[C@@H](O[C@@H]3O[C@H](CO)[C@@H](O)[C@H](O)[C@H]3O[C@@H]3OC[C@@H](O)[C@H](O)[C@H]3O)C[C@]12C (stereo partly specified)
inactive: all assays above

C/C(=C\CC[C@@H](C)[C@H]1CC(O)[C@@]2(C)C3CC[C@H]4C(C)(C)[C@@H](OC5OCC(O)C(O)C5OC5OC(CO)C(O)C(O)C5O)CC[C@@]45C[C@@]35CC(O)[C@]12C)C(=O)O (stereo partly specified)
inactive: all assays above

CON(C)C(=O)[C@H](O)[C@H](Cc1ccccc1)NC(=O)c1cc2cc(Cl)ccc2[nH]1
inactive: all assays above

C=C1CCC2C(C)(C(=O)O)CCCC2(C)C1CCC(C)CC(=O)O (stereo unspecified)
inactive: all assays above

COc1cc(/C=C/CO)cc(OC)c1O[C@@H]1O[C@H](CO[C@@H]2O[C@H](CO)[C@@H](O)[C@H](O)[C@H]2O)[C@@H](O)[C@H](O)[C@H]1O
inactive: all assays above

CC1CC(=O)C2=C(CCC3(O)C(O)c4c(O)cccc4C(=O)C23O)C1 (stereo unspecified)
inactive: all assays above

CC(C)=CCC[C@](C)(O[C@@H]1O[C@H](CO)[C@@H](O)[C@H](O)[C@H]1O)[C@H]1CC[C@]2(C)[C@@H]1[C@H](O)CC1[C@@]3(C)CC[C@H](O)C(C)(C)C3[C@@H](O[C@@H]3O[C@H](CO)[C@@H](O)[C@H](O)[C@H]3O)C[C@]12C (stereo partly specified)
inactive: all assays above

CC(=O)OC1C(OC(=O)c2ccccc2)C2C(C)(C)CC(=O)CC2(C)C23CCC(C)(C2)C(O)CC13 (stereo unspecified)
inactive: all assays above

C[C@@H]1N[C@H]2N(C1=O)c1ccccc1[C@@]2(O)C[C@@H]1C(=O)N[C@@H](C)c2nc3ccccc3c(=O)n21
inactive: all assays above

Cn1nnc(-c2ccc(-c3ccc(N4C[C@H](CO)OC4=O)cc3F)cn2)n1
inactive: all assays above

CC(C)[C@H]1CC[C@@]2(O)COC(=O)[C@H]2[C@@H]1/C=C(\CO)C(=O)O
inactive: all assays above

C=C1CC2C(C)(CCC(=O)O)C(C(C)(C)O)CCC2(C)C2C(=O)OC(C)(C(=O)OC)C(=O)C12C (stereo unspecified)
inactive: all assays above

CC12CCC3c4ccc(OC5OC(C(=O)O)C(O)C(O)C5O)cc4CCC3C1CCC2O (stereo unspecified)
inactive: all assays above

C[C@H](C(=O)NC1CCCC1)N(C(=O)Cn1nnc(-c2ccc3c(c2)OCO3)n1)C1CCCCC1
inactive: all assays above

CC1=C(C(=O)O)/C(=C\CO[C@@H]2O[C@H](CO)[C@@H](O)[C@H](O)[C@H]2O)C(OC(=O)/C=C\c2ccc(O)cc2)C1 (stereo partly specified)
inactive: all assays above

CCC(C)C1NC(=O)C2CCCN2C(=O)C(NC(C)=O)C(C)OC(=O)C(Cc2ccc(OC)cc2)N(C)C(=O)C2CCCN2C(=O)C(C(C)C)NC1=O (stereo unspecified) (Ac-TPIVP[NMeY](Me); ester 1-C; configuration not given here)
inactive: all assays above

COc1c(C)c(OCC(O)C(C)(C)O)cc2c1COC2=O (stereo unspecified)
inactive: all assays above
